Active and inactive are the calls of the source.

In one assay the target is Albumin (Bos taurus) (UniProt P02769). In words: compounds binding labelled BSA control protein – biochemical, small-molecule microarray, Alexa647 label, 635/667 nm fluorescence, artefact control for SMM control protein annotation, profiling panel (AID 1118).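 Also: score merges 667 nm emission intensity and signal-to-noise per printed compound spot.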 The note with it: BSA-A647 binding, fluorescence 635 nm, higher = more signal.
Albumin (Bos taurus), sequence (P02769 whole entry, looked up): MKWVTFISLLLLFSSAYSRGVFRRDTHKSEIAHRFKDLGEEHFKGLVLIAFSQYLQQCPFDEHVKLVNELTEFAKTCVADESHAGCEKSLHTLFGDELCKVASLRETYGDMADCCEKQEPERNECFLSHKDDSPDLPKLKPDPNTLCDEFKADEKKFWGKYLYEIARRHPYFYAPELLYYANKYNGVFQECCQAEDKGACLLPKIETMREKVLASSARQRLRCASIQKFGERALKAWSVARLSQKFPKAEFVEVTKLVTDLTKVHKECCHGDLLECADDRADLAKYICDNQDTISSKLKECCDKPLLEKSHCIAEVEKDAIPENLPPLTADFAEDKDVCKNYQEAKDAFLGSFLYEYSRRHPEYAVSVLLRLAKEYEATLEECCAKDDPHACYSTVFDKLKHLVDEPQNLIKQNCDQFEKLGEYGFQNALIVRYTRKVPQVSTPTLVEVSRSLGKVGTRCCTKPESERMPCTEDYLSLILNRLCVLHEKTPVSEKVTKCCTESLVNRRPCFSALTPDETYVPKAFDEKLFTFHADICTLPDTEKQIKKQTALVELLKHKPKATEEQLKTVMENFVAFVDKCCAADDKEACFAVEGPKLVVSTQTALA
Assay [1] is described as follows: probe aXIP binding to arrayed compounds – biochemical, NeuroSMM set, 635/667 nm fluorescence, primary screen (AID 1119).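 Also: probe is the protein aXip251-270 applied at 1 µg/mL to compound-printed slides; binding of probe to printed compounds measured as 667 nm fluorescence plus signal to noise.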 The note with it: small-molecule microarray, higher = more signal, called active from +8 up or from −8 down.
Assay [2] can be described thus: probe aNOTCH3 binding on compound microarray – biochemical, small-molecule microarray, 635/667 nm fluorescence, primary screen (AID 1120).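 Also: probe is a biotin-tagged antibody raised against NOTCH3 rather than NOTCH3 protein; score merges spot fluorescence near 667 nm with spot signal to noise.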 Particulars: higher = more signal.
Assay [3] in a line: probe aNOTCH2 binding on compound microarray – biochemical, small-molecule microarray, 635/667 nm fluorescence, primary screen (AID 1121).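 Also: score merges feature fluorescence read at 667 nm with its signal to noise.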 The note with it: higher = more signal.
Assay [4] concerns the target Carbonic anhydrase 2 (Homo sapiens) (UniProt P00918). Description: compounds binding carbonic anhydrase 2 – biochemical, small-molecule microarray, Alexa647-labelled CAII, profiling panel (AID 1122). Particulars: CAII-A647 binding fluorescence, higher = more signal.
Assay [5] can be described thus: COS7 lysate on small-molecule microarray, probe aHis, 635 nm (AID 1123).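 Also: z-score combines 667nm fluorescence intensity with signal-to-noise per printed compound spot.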 Particulars: COS7 cell lysate, fluorescence, higher = more signal.
Assay [6] can be described thus: probe aLAP1 signal on lysate-treated microarray – cell lysate, small-molecule microarray, COS7 lysate, primary screen (AID 1124).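 Also: lysate comes from COS7 cells expressing LAP1 and is applied at 0.3 µg/mL; score merges spot fluorescence near 667 nm with signal-to-noise over triplicate slides.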 Particulars: probe aLAP1, fluorescence, higher = more signal.
A further assay concerns Sam68 (KHDRBS1). In words: compounds binding KHDRBS1 protein – biochemical, small-molecule microarray, 635 nm fluorescence, primary screen (AID 1125).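 Also: score merges 667 nm channel intensity with signal to noise over triplicate slides.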 The note with it: higher = more signal.
In assay [7] the test system is Chordin-like protein 2 (CHRDL2). Description: compounds binding chordin-like 2 – biochemical, small-molecule microarray, 635 nm fluorescence, primary screen (AID 1126).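 Also: printed compound slides probed with Chrdl2 protein at 4 µg/mL for 1 h at 4 C; score merges 667 nm emission intensity with signal to noise over three replicate slides.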 The note with it: fluorescence 635 nm, higher = more signal.
The target of assay [8] is Concanavalin-A (Canavalia ensiformis) (UniProt P02866). Description: compounds binding concanavalin A lectin – biochemical, small-molecule microarray, Alexa647 label, 635 nm, artefact control for SMM control protein annotation, primary screen (AID 1127).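 Also: z combines 667 nm emission intensity with signal-to-noise across three replicate slides.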 Particulars: ConA-A647 binding fluorescence, higher = more signal.
Concanavalin-A (Canavalia ensiformis), sequence (P02866 whole entry, looked up): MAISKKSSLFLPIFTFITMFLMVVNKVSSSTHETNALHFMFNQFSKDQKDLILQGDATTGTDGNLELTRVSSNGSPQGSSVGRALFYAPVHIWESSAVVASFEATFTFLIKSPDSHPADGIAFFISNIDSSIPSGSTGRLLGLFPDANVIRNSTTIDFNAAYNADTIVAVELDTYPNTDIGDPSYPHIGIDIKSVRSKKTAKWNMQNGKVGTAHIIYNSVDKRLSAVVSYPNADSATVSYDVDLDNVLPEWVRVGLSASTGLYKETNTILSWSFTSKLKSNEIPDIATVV
The nature of assay [9]: compounds binding Alexa647 anti-His antibody – biochemical, small-molecule microarray, 635 nm fluorescence, artefact control for SMM control protein annotation, primary screen (AID 1128).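 Also: score merges feature fluorescence with signal-to-noise for each printed compound spot.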 The note with it: higher = more signal.
Assay [10] relates to Human papillomavirus type 1a E7 protein (residues 1-88). Description: HPV1a E7 small-molecule binders, primary screen, biochemical, small-molecule microarray, residues 1-88, 635 nm (AID 1129). The note with it: small-molecule microarray binding, fluorescence 635 nm; higher = more signal.
Assay [11] has as its target Focal adhesion kinase 1 (Homo sapiens) (UniProt Q05397). Description: PTK2 protein binding on printed compound slides – biochemical, small-molecule microarray, 635/667 nm fluorescence, BSA, DTT, primary screen (AID 1130).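 Also: composite of spot emission at 667 nm and signal to noise over triplicate slides.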 The note with it: 635 nm fluorescence, higher = more signal.
For assay [12], the system named is Fibrinogen (Alexa647-labelled). Description: Alexa647-fibrinogen binding to printed small molecules – biochemical, small-molecule microarray, 635/667 nm fluorescence, artefact control for SMM control-protein annotation, profiling panel (AID 1131).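 Also: z-score merges 667 nm fluorescence with per-spot signal-to-noise over triplicate slides.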 Particulars: fibrinogen-A647 binding fluorescence, higher = more signal.
The target of assay [13] is Follistatin (Homo sapiens) (UniProt P19883). Description: FST protein binding to printed compounds – biochemical, small-molecule microarray, 635/667 nm fluorescence, primary screen (AID 1132). Particulars: 635 nm fluorescence, higher = more signal.
Follistatin (Homo sapiens), sequence (P19883 whole entry, looked up): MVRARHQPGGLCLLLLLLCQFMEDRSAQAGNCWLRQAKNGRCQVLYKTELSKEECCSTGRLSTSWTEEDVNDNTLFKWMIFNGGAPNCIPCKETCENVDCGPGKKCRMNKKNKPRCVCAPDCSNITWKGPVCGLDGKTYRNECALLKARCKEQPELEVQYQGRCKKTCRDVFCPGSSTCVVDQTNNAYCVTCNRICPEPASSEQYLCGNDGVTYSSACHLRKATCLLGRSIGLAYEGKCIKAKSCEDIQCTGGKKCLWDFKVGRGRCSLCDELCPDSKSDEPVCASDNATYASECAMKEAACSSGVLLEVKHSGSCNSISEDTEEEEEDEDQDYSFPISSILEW
The target in assay [14] is Fibroblast growth factor 2 (Homo sapiens) (UniProt P09038). Description: basic fibroblast growth factor binding to printed compounds – biochemical, small-molecule microarray, 635/667 nm fluorescence, primary screen (AID 1133). Particulars: FGF2, fluorescence 635/667, higher = more signal.
Fibroblast growth factor 2 (Homo sapiens), sequence (P09038 whole entry, looked up): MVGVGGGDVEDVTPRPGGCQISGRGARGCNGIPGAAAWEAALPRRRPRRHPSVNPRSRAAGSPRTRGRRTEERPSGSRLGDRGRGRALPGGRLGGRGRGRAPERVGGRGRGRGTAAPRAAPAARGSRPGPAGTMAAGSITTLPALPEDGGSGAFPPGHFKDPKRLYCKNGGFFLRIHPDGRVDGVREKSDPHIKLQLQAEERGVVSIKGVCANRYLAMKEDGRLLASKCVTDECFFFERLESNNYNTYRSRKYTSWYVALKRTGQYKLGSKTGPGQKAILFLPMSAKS
Assay [15] can be described thus: JC-1 mitochondrial potential readout, lung cancer cells – cell-based, A549, JC-1 fluorescence, basal, 24 h, 100 nL, profiling panel (AID 1138).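 Also: A549 lung adenocarcinoma cells under basal conditions with no added stimulus; test concentration not given here.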 Particulars: higher = more signal.
For a further assay, the system named is Lefty1. In words: Lefty1 protein binding to printed compounds – biochemical, small-molecule microarray, 635/667 nm fluorescence, primary screen (AID 1139). Particulars: fluorescence 635/667, higher = more signal.
Assay [16] has as its system wheat germ agglutinin (Triticum aestivum), Alexa647-labelled. Description: Alexa647-WGA lectin binding to printed small molecules – biochemical, small-molecule microarray, 635/667 nm fluorescence, artefact control for SMM control-protein annotation, profiling panel (AID 1140).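 Also: score merges 667 nm feature emission with signal to noise over triplicate slides.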 Particulars: WGA-A647 binding, 635 nm fluorescence, higher = more signal.
Assay [17] deals with Luciferin 4-monooxygenase (Photinus pyralis) (UniProt P08659). In words: inhibition of purified Photinus pyralis luciferase – biochemical, luminescence, purified enzyme, 2006 set, primary screen (AID 1141).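 Also: cell-free assay with purified firefly luciferase at 100 ng per well in PBS; test concentration not given here.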 Particulars: purified firefly luciferase, SteadyGlo luminescence, 30 min; higher = more signal, called active from +8 up or from −8 down.
Luciferin 4-monooxygenase (Photinus pyralis), sequence (P08659 whole entry, looked up): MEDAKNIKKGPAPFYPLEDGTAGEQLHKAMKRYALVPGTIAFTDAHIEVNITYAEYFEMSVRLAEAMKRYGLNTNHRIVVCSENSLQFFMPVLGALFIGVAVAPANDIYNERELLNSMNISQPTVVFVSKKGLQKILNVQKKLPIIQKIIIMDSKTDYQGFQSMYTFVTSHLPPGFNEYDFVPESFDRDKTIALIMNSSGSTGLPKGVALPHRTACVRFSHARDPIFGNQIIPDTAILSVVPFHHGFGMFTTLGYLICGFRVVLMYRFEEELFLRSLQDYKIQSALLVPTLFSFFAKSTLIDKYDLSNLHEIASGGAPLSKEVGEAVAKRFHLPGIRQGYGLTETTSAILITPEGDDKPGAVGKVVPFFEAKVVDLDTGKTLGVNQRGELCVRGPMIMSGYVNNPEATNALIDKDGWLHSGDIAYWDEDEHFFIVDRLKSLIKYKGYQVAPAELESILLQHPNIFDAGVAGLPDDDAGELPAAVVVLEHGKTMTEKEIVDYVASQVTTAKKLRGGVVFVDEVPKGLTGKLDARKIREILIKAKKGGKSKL

Focal adhesion kinase 1 (Homo sapiens), sequence (Q05397 whole entry, looked up): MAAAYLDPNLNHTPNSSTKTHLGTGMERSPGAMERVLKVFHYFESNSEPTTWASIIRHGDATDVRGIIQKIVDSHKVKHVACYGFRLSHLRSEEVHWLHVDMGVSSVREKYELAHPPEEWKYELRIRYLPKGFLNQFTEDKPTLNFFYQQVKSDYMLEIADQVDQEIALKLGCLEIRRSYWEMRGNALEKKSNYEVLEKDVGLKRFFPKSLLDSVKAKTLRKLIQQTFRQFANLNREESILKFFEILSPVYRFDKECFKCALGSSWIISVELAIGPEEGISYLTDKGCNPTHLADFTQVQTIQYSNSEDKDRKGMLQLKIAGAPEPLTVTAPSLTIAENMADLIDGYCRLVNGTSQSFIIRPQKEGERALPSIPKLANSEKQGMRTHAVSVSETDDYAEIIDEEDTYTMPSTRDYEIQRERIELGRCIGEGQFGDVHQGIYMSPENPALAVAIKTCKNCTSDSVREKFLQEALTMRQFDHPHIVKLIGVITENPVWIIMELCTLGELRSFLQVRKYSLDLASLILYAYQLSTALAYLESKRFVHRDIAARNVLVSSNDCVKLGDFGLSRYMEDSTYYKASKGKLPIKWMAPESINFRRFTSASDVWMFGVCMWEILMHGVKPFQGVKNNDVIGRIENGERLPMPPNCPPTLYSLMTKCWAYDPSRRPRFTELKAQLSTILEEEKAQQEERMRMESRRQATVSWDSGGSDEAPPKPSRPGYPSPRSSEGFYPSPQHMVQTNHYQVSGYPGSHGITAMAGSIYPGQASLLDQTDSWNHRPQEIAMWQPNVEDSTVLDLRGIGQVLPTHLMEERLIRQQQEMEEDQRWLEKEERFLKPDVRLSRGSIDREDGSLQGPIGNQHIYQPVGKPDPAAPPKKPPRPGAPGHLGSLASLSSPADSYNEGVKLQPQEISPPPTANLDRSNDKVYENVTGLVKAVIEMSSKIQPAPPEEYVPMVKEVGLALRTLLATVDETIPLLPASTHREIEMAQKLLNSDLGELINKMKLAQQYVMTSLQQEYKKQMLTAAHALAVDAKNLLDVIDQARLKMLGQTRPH

Regarding `COc1ccc([Si](C)(C)[C@@H]2[C@@H](CCO)O[C@]3(C(=O)N(Cc4ccc(N5C(=O)c6cccc7cccc5c67)cc4)c4ccccc43)[C@H]2C)cc1`, the composite z-score with Albumin (Bos taurus) was 0.308; in assay [2], -0.252; in [3], -0.119; in [4], 0.382; in assay [5], 0.332; in assay [6], 0.232. For the same compound, the composite z-score in the assay on Sam68 (KHDRBS1) is -0.276; in assay [7] it was -0.161; in assay [8], -0.259; in assay [9], -0.0225; in [10], -0.797; in assay [11], 0.138. For the same compound, the composite z-score was -0.518 in assay [12]; -1.12 in assay [13]; -0.753 in assay [14]; -0.536 in the assay with Lefty1; 0.397 in [16]. The composite Z-score in [1] was 0.77 (inactive). Also, the z-score in [15] was 1.23; in assay [17], -0.604 (inactive).

`CCOC(=O)C[C@H]1[C@H](OC(=O)c2ccc(C(=O)c3ccccc3)cc2)[C@@H](NC(=O)c2ccc3ccccc3n2)c2cc(OCCCO)ccc2N1C(=O)c1ccc2ccccc2n1`: the composite z-score is 0.802 in the assay with Albumin (Bos taurus); 0.16 in assay [2]; -0.101 in assay [3]; 0.245 in [4]; 0.847 in assay [5]; 0.808 in assay [6]. Besides, the composite z-score in the assay on Sam68 (KHDRBS1) is 0.616; in [7], -0.0787; in assay [8], 0.564; in assay [9], -0.0631; in assay [10], 1.06; in assay [11], -0.0481. Further, the composite z-score in assay [12] was found to be 0.887; in [13], 0.37; in [14], 0.146; in the assay on Lefty1, 0.105; in [16], 0.515. Also, in assay [1], the composite Z-score is 0.525 (inactive). Besides, the z-score was 1.5 in assay [15] and -0.857 (inactive) in assay [17].

As for `C=CCN1Cc2ccccc2C[C@@]2(COC(c3ccc(OCCCO)cc3)=N2)C1=O`, the composite z-score with Albumin (Bos taurus) is -0.476; in assay [2] it was 0.0596; in [3], 0.0965; in assay [4], 0.598; in [5], 2.14; in assay [6], 0.547. Further, the composite z-score in the assay on Sam68 (KHDRBS1) came out at 0.811; in assay [7], 1.12; in assay [8], 0.85; in assay [9], 0.131; in assay [10], 1.2; in assay [11], 0.92. For the same compound, the composite z-score is 0.526 in assay [12]; 1.15 in assay [13]; 0.788 in assay [14]; 0.374 in the assay with Lefty1; 0.41 in assay [16]. In addition, the composite Z-score in [1] is 0.0425 (inactive). Besides, the values for the z-score in assay [15] and in [17] were 1.67 and -1.62 (inactive), respectively.

With `O=C1O[C@H](c2ccccc2)[C@H](c2ccccc2)N2[C@H]1[C@@H](C(=O)Nc1nc3ccccc3s1)[C@]1(C(=O)Nc3ccc(C#CC4=CCCCC4)cc31)[C@H]2c1ccc(OCCO)cc1`, the composite z-score with Albumin (Bos taurus) is 0.897; in assay [2] it was 0.225; in assay [3], -0.0144; in assay [4], 0.761; in assay [5], 2.68; in assay [6], 0.596. In addition, the composite z-score turned out to be 1.3 in the assay with Sam68 (KHDRBS1); 0.448 in assay [7]; 1.12 in assay [8]; 1.62 in [9]; 1.18 in [10]; 0.148 in assay [11]. For the same compound, the composite z-score in assay [12] came to 0.831; in [13], 1.12; in [14], 0.579; with Lefty1, 0.077; in assay [16], 0.916. For the same compound, in assay [1], the composite Z-score is -0.495 (inactive). For the same compound, the z-score in assay [15] was -2.24; in [17], -3.28 (inactive).

Turning to `CC(=O)NCCCC[C@@H]1NC(=O)[C@@H]2C[C@H](C(=O)NCc3ccc(F)cc3)[C@H](c3ccc(O)cc3)N2C1=O`, the composite z-score with Albumin (Bos taurus) is -1.25; in assay [2], -0.0391; in [3], -0.153; in assay [4], 0.715; in [5], 1.79; in [6] it was 0.453. The composite z-score is 1.02 in the assay with Sam68 (KHDRBS1); 0.526 in [7]; 1.15 in assay [8]; 2.04 in [9]; 0.582 in assay [10]; 0.244 in assay [11]. Besides, the composite z-score in assay [12] was 0.754; in assay [13], 1.33; in assay [14], 1.22; with Lefty1, 0.889; in assay [16] it was 0.182. In addition, the composite Z-score in assay [1] was 0.15 (inactive). Moreover, the values for the z-score in [15] and in assay [17] were 0.329 and -0.333 (inactive), respectively.

As for `C=CCC(OC(C)=O)[C@@H]1[C@@H](N(Cc2ccc(-c3cccc(C(F)(F)F)c3)o2)C(=O)c2ccc(C)cc2)c2cc(OCCCO)ccc2N1C(=O)c1ccc2ccccc2n1` (stereo not given in full), the composite z-score is -0.706 with Albumin (Bos taurus); 0.116 in [2]; -0.0255 in [3]; 0.053 in assay [4]; 0.163 in [5]; 0.497 in assay [6]. In addition, the composite z-score in the assay with Sam68 (KHDRBS1) was 0.0508; in assay [7], 0.232; in [8], -0.335; in [9] it was -0.614; in [10], -0.369; in [11], -0.223. Also, the composite z-score was 0.33 in [12]; 0.839 in [13]; 0.131 in assay [14]; 0.727 in the assay with Lefty1; 0.717 in assay [16]. The composite Z-score in assay [1] is 0.936 (inactive). Further, the z-score in assay [15] was 0.61; in assay [17] it was -1.25 (inactive).

Take `COc1ccc(C#Cc2ccc3c(c2)[C@]2(C(=O)N3)[C@H](c3ccc(OCCO)cc3)N3[C@H](c4ccccc4)[C@H](c4ccccc4)OC(=O)[C@H]3[C@@H]2C(=O)Nc2nc3ccccc3s2)cc1`: the composite z-score was 0.562 with Albumin (Bos taurus); 0.217 in [2]; -0.0267 in [3]; 0.645 in assay [4]; 2.22 in [5]; 0.534 in assay [6]. For the same compound, the composite z-score in the assay on Sam68 (KHDRBS1) was determined as 1.29; in [7], 0.57; in [8], 1.13; in [9] it was 0.842; in assay [10], 1.17; in assay [11], 0.862. The composite z-score in assay [12] was 0.88; in assay [13], 1.3; in assay [14], 1.28; in the assay on Lefty1 it was 1.57; in assay [16] it was 0.764. Also, the composite Z-score in assay [1] is -0.0127 (inactive). In addition, the z-score was -2.06 in [15] and -3.84 (inactive) in [17].

As for `COCCCNC(=O)[C@@]1(C)c2ccccc2C(=O)N(Cc2ccccc2)[C@H]1c1ccc(CO)cc1`, the composite z-score in the assay with Albumin (Bos taurus) is 0.172; in assay [2], -0.274; in assay [3], -0.189; in [4], 0.397; in assay [5], 2.62; in assay [6], 0.848. Also, the composite z-score with Sam68 (KHDRBS1) was 0.203; in assay [7] it was -1.5; in assay [8] it was 0.17; in [9], 0.909; in assay [10] it was 0.0047; in assay [11], 0.101. In addition, the composite z-score in assay [12] was -0.678; in assay [13], 0.0033; in [14], -0.992; in the assay with Lefty1, -0.635; in assay [16] it was -0.505. Besides, the composite Z-score in assay [1] is 0.45 (inactive). Further, the results for the z-score in assay [15] and in assay [17] were -0.939 and -0.0137 (inactive), respectively.

For `C=C(C(=O)CC[C@@H](OC(=O)c1cccnc1)c1ccc(OCCO)cc1)C(C)C`, the composite z-score with Albumin (Bos taurus) is -0.541; in assay [2] it was 0.123; in assay [3], -0.179; in [4] it was 0.0384; in [5], -0.266; in assay [6], 0.354. Further, the composite z-score is 0.921 in the assay on Sam68 (KHDRBS1); 0.606 in [7]; 0.303 in assay [8]; 0.222 in [9]; 0.314 in assay [10]; -0.17 in [11]. Further, the composite z-score in assay [12] was -0.0579; in assay [13], 1.43; in assay [14], 1.16; in the assay with Lefty1, 1.21; in [16], 0.752. Besides, the composite Z-score in assay [1] is -0.471 (inactive). In addition, the results for the z-score in [15] and in assay [17] were -0.358 and -3.48 (inactive), respectively.

The values above are taken from PubChem BioAssay.
